# Measurements taken from the supplement of paper PMC3150612.
# ± gives the standard deviation of the averaged measurements.
# Assays:
# [1] = tested on: Drosophila melanogaster; test: olfactory response index (dipstick assay) (fraction of flies (RI; 1 aversion, 0.5 indifferent, 0 attraction)); higher = stronger aversion to the odorant; details: odorant concentration: 1% v/v, male
# [2] = tested on: Drosophila melanogaster; test: as above; details: odorant concentration: 1% v/v, female
# [3] = genotype (tubulin-GAL4 x UAS-RNAi line; control = progenitor): A5
# [4] = genotype (tubulin-GAL4 x UAS-RNAi line; control = progenitor): control
# [5] = genotype (tubulin-GAL4 x UAS-RNAi line; control = progenitor): obp 18a
# [6] = genotype (tubulin-GAL4 x UAS-RNAi line; control = progenitor): obp 22a
# [7] = genotype (tubulin-GAL4 x UAS-RNAi line; control = progenitor): obp 28a
# [8] = genotype (tubulin-GAL4 x UAS-RNAi line; control = progenitor): obp 56a
# [9] = genotype (tubulin-GAL4 x UAS-RNAi line; control = progenitor): obp 56c
# [10] = genotype (tubulin-GAL4 x UAS-RNAi line; control = progenitor): obp 56f
# [11] = genotype (tubulin-GAL4 x UAS-RNAi line; control = progenitor): obp 57a
# [12] = genotype (tubulin-GAL4 x UAS-RNAi line; control = progenitor): obp 57b
# [13] = genotype (tubulin-GAL4 x UAS-RNAi line; control = progenitor): obp 58c
# [14] = genotype (tubulin-GAL4 x UAS-RNAi line; control = progenitor): obp 59a
# [15] = genotype (tubulin-GAL4 x UAS-RNAi line; control = progenitor): obp 83a
# [16] = genotype (tubulin-GAL4 x UAS-RNAi line; control = progenitor): obp 83c
# [17] = genotype (tubulin-GAL4 x UAS-RNAi line; control = progenitor): obp 93a
# [18] = genotype (tubulin-GAL4 x UAS-RNAi line; control = progenitor): obp 99b
# [19] = genotype (tubulin-GAL4 x UAS-RNAi line; control = progenitor): obp 56h
smiles,measurement,setting,value
O=Cc1ccccc1 [benzaldehyde],olfactory response index,[1]; [3],0.725 ± 0.049
same,olfactory response index,[1]; [4],0.83 ± 0.13
same,olfactory response index,[1]; [5],0.53 ± 0.1
same,olfactory response index,[1]; [6],0.467 ± 0.074
same,olfactory response index,[1]; [7],0.621 ± 0.14
same,olfactory response index,[1]; [8],0.418 ± 0.068
same,olfactory response index,[1]; [9],0.522 ± 0.14
same,olfactory response index,[1]; [10],0.656 ± 0.11
same,olfactory response index,[1]; [11],0.547 ± 0.17
same,olfactory response index,[1]; [12],0.636 ± 0.024
same,olfactory response index,[1]; [13],0.702 ± 0.035
same,olfactory response index,[1]; [14],0.739 ± 0.0092
same,olfactory response index,[1]; [15],0.591 ± 0.15
same,olfactory response index,[1]; [16],0.557 ± 0.023
same,olfactory response index,[1]; [17],0.537 ± 0.042
same,olfactory response index,[1]; [18],0.299 ± 0.13
same,olfactory response index,[1]; [19],0.555 ± 0.12
same,olfactory response index,[2]; [3],0.8108 ± 0.005
same,olfactory response index,[2]; [4],0.694 ± 0.053
same,olfactory response index,[2]; [5],0.534 ± 0.029
same,olfactory response index,[2]; [6],0.708 ± 0.24
same,olfactory response index,[2]; [7],0.757 ± 0.076
same,olfactory response index,[2]; [8],0.683 ± 0.17
same,olfactory response index,[2]; [9],0.645 ± 0.031
same,olfactory response index,[2]; [10],0.75 ± 0.058
same,olfactory response index,[2]; [11],0.839 ± 0.059
same,olfactory response index,[2]; [12],0.748 ± 0.087
same,olfactory response index,[2]; genotype (tubulin-GAL4 x UAS-RNAi line; control = progenitor): obp 58b,0.753 ± 0.048
same,olfactory response index,[2]; [13],0.795 ± 0.051
same,olfactory response index,[2]; [14],0.863 ± 0.051
same,olfactory response index,[2]; [15],0.663 ± 0.16
same,olfactory response index,[2]; [16],0.797 ± 0.16
same,olfactory response index,[2]; [17],0.738 ± 0.11
same,olfactory response index,[2]; [18],0.379 ± 0.16
same,olfactory response index,[2]; [19],0.726 ± 0.091
